TRHR enhancer – qHTS for Small Molecule Agonists and Allosteric Enhancers of Human TRH Receptor: Primary Screen for Enhancers; Thyrotropin-releasing hormone receptor (Homo sapiens), P34981; TRHR cells, fluo-8 calcium fluorescence, EC20 TRH enhancement; enhancement, % at 2 µM; 360,000 tested, 0.66% active; AID 493056, 2011; in the data active means enhancement above about 30%; further: 0% is about no effect
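TRHR-expressing cells loaded with fluo-8 calcium dye were read kinetically (ex 480/em 530) during compound addition, then stimulated with an EC20 of TRH (10 nM final). Enhancement of the Gq-mediated intracellular calcium response was scored.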
TRHR agonist – qHTS for Small Molecule Agonists and Allosteric Enhancers of Human TRH Receptor: Primary Screen for Agonists; Thyrotropin-releasing hormone receptor (Homo sapiens), P34981; TRHR cells, calcium flux fluo-8, FDSS agonist mode; 360,000 tested, 0.18% active; activation, % at 2 µM; in the data active means activation above about 30%; further: 0% is about no effect
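In this calcium-flux screen, cells bearing human TRHR are dye-loaded with fluo-8, baselined for 10 cycles, then exposed to library compounds; positive kinetic calcium responses during the agonist phase mark hits, with TRH as control.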
TRPV1 agonist – HTS Assay for Compounds that Act as Agonists of the Vanilloid Receptor 1; TRPV1-expressing cells, Fluo-8 calcium influx, agonist mode; activation, % at 8.33 µM; 320,000 tested, 0.19% active; in the data active means activation above about 80%; inconclusive means between about 30% and that limit; further: 0% is about no effect
Target sequence (Q8NER1 whole entry, looked up): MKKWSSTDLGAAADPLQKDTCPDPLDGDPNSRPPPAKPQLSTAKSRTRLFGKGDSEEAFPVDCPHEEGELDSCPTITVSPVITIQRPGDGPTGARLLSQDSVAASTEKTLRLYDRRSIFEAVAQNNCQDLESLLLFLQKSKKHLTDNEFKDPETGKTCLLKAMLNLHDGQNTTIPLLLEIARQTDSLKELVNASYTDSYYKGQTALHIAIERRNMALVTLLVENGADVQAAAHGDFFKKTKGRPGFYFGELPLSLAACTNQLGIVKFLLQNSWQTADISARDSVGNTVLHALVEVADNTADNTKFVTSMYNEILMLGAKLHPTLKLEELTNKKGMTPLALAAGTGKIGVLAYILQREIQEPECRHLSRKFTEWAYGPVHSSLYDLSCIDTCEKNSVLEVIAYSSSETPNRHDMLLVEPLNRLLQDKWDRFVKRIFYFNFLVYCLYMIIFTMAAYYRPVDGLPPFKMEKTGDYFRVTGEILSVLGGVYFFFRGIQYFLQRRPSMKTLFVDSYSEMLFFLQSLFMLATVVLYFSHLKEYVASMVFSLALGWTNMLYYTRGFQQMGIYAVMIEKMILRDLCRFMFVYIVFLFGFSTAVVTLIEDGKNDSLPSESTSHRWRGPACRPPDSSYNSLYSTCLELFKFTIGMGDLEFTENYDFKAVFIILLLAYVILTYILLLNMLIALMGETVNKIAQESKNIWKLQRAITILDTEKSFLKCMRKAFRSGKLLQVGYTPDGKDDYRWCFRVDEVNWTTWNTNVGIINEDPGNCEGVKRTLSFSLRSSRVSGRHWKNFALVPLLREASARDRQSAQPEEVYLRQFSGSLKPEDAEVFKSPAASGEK
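Cells expressing TRPV1 were dye-loaded with Fluo-8 and read kinetically: 10 s baseline, 3 min after compound (agonist portion), then 2 min after EC20 capsaicin (allosteric enhancer portion). Calcium-bound dye fluorescence at 480/520 nm.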
TRPML1 agonist – qHTS for Agonists of the Human Mucolipin Transient Receptor Potential 1 (TRPML1); Mucolipin-1 (Homo sapiens), Q9GZU1; TRPML1-expressing cells, Ca2+ dye fluorescence, FDSS; activation, % (concentration not given with the values); 410,000 tested, 0.12% active; AID 624414, 2012; in the data active means activation above about 50%; inconclusive means mostly about 30% to 49%; further: 0% is about no effect
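Cells: TRPML1-DL, 1X Tet inducer, ~16 h at 37 degrees C/5% CO2. Dye: ABD Ca8 no-wash + quencher, 45-90 min RT. Read: 10 s baseline, compound add, 110 s agonist phase; 54-4 EC80 (4uM final), 110 s antagonist phase.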
TRPML1 blocker – qHTS for Inhibitors of the Human Mucolipin Transient Receptor Potential 1 (TRPML1) | Mucolipin-1 (Homo sapiens), Q9GZU1 | TRPML1-inducible cells, Ca2+ dye fluorescence, FDSS; stronger effect = lower value; inhibition of EC80 agonist-evoked calcium signal | activity change, negative = inhibition, % (no concentration beside the values) | 390,000 tested, 0.02% active | AID 624415, 2012; in the data active means activity change below about -50%; inconclusive means between about -30% and that limit;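 further: stimulus is agonist 54-4 at its EC80 concentration; on the % scale 0 is the no-effect control and ±100 the full control effect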
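Tet-induced TRPML1-DL cells loaded with Ca8 no-wash calcium dye were read kinetically on FDSS. Compound addition was followed by EC80 agonist 54-4 (4 uM final); inhibition was read over 110 s.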
TRPV1 potentiator – HTS Assay for Compounds that Act as Potentiators of the Vanilloid Receptor 1 | Transient receptor potential cation channel subfamily V member 1 (Homo sapiens), Q8NER1 | TRPV1-expressing cells, Fluo-8 calcium influx, capsaicin EC20 potentiation | potentiation, % at 8.33 µM | 320,000 tested, 0.02% active | AID 540277, 2011; in the data active means potentiation above about 80%; inconclusive means between about 30% and that limit; further: 0% is about no effect
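TRPV1-expressing cells were cultured overnight at 35.5C and loaded with Fluo-8 calcium dye for 40 to 90 min at room temperature. After a 10 s baseline, compound was added and calcium influx was read kinetically for 3 min (ex 480/em 520 nm).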
The depositor's hits bear a star; ? = inconclusive; . = no result given; ! = a repeat was not active. Rows were chosen to be rich in hits. Some 0.99% of all compounds tested hit in one or more screens of this group.

SMILES | TRHR enhancer | TRHR agonist | TRPV1 agonist | TRPML1 agonist | TRPML1 blocker | TRPV1 potentiator
O=S(=O)(c1ccccc1)c1nc(-c2cccs2)oc1N1CCCCC1 | 35.9* | -0.2 | . | 2.7 | 24.4 | .
COc1ccc(C2c3cc(OC)c(OC)cc3CC(=O)N2c2ccc(C)cc2)cc1 (configuration not stated) | 6.1 | -0.2 | . | -1.0 | -12.6 | .
Cc1nn(C2CCS(=O)(=O)C2)c(Cl)c1/C=C/C(=O)OCC(N)=O (configuration not stated) | 33.3* | 0.6 | . | 0.5 | 1.3 | .
CN(C)c1ccc(/C=C/C(=O)c2cccc(Br)c2)cc1 | -10.0 | 147.6* | 87.1* | -0.5 | -2.3 | 2.4
Cc1[nH]ccc(=O)c1OCc1c(Cl)cccc1Cl | -3.1 | 0.5 | 1.7 | -1.0 | 19.1 | -2.5
O=C(NCCCc1nc2ccccc2n1CCCOc1ccccc1)C1CCCCC1 | . | . | . | -0.4 | . | .
Cc1ccc(NC(=O)c2ccc(S(=O)(=O)NCc3ccco3)cc2)cc1 | -3.1 | -0.3 | 81.9* | 0.3 | -6.4 | 0.7
O=C1c2ccccc2CN1CCSC(=S)N1CCSCC1 | -7.4 | -0.2 | 90.4* | . | . | 8.6
Cc1ccc(NC(=O)c2c(C)oc3ccc(O)c(CN4CCCC4)c23)c(C)c1 | -3.8 | -0.9 | . | -0.7 | -1.2 | .
CN(C)c1ccc(/C=C/c2cc3ccccc3cn2)cc1 | . | . | . | -0.5 | . | .
CCCOC(=O)C1=C(C)CS[C@@H]2[C@H](NC(=O)COc3ccccc3)C(=O)N12 | . | . | . | -0.5 | . | .
CC(C)(C)n1ncc2c(=O)n(Cc3ccc(F)cc3)cnc21 | . | . | . | 0.9 | 18.8 | .
O=C(CSc1ccc(Br)cc1)N1CCOCC1 | -0.8 | -0.4 | 80.0* | 0.2 | 4.2 | -31.0
CC/C(=C/c1ccccc1OC)c1cc(-c2ccccc2)cc2oc3ccccc3c12 | . | . | . | 0.7 | . | .
CC/C(=C/c1ccccc1)c1cc(Oc2ccccc2)cc2oc3ccccc3c12 | . | . | . | 0.9 | . | .
COC(=O)c1nn(-c2cccc(C(F)(F)F)c2)c(=O)cc1Sc1ccccn1 | 38.7* | -0.7 | ? | 1.2 | 28.5 | -15.7
O=S(=O)(c1ccccc1)C1CON(Cc2ccccc2)C1c1ccccc1 (configuration not stated) | 14.4 | 0.8 | 15.9 | 1.4 | 13.4 | -11.2
CCc1ccc(NC(=O)c2cc(CN3CCOCC3)on2)cc1 | 0.6 | 0.2 | . | 1.2 | 42.5 | .
CCN1CCN(c2cc(=O)n(C3CCCCC3)c(=O)[nH]2)CC1 | 33.5* | 0.0 | 0.5 | 0.4 | 14.4 | 3.4
CCN(CC)c1ccc(/C=C/c2ccnc3ccccc23)cc1 | . | . | . | 54.4* | . | .
CCOc1ccc(NC(=O)CC2C(=O)N(c3ccc(F)cc3)C(=O)N2CCc2sccc2C)cc1 (configuration not stated) | 41.5* | 0.7 | . | -0.2 | 18.5 | .
O=C1OC2(c3ccccc31)c1cc(I)c(O)c(I)c1Oc1c2cc(I)c(O)c1I | -10.0 | 241.6* | 88.1* | . | . | -22.8
Cc1cc(C)n(-c2nc(C)c(C)c(=O)n2CC(=O)Nc2ccc(OC(F)(F)F)cc2)n1 | -15.7 | 0.1 | . | 0.5 | 13.8 | .
O=C(CSc1nnc(-c2cccs2)o1)Oc1ccc(Cl)cc1 | 2.4 | 0.4 | . | 2.2 | -4.6 | .
O=C(Nc1ccncc1)C1CCN(S(=O)(=O)c2ccccc2C(F)(F)F)CC1 | -2.0 | -0.1 | 82.8* | -0.3 | 0.7 | -5.3
SMILES | TRHR enhancer | TRHR agonist | TRPV1 agonist | TRPML1 agonist | TRPML1 blocker | TRPV1 potentiator
CCN(CC)c1ccc(/C=C/c2cc(-c3ccccc3)c3ccccc3n2)cc1 | 27.7 | 88.8* | ? | -0.2 | -18.7 | 2.0
CCC(CC)C(=O)Nc1cccc(-c2ccc3nncn3n2)c1 | 31.4* | 4.9 | -1.8 | 0.6 | 9.8 | -3.7
CC(C)C[C@@H](CN=[N+]=[N-])N1CCN(CCc2ccccc2)CCC1=O | . | . | . | -0.4 | . | .
CCn1c2ccccc2c2nnc(SC3CCOC3=O)nc21 (configuration not stated) | . | . | . | -1.0 | . | .
C/C(=N\Nc1ccc2nncn2n1)c1ccco1 | 4.1 | 0.2 | 3.1 | -0.6 | 0.5 | -7.2
CC(C)(C)c1ccc(/C=N/OCC(=O)NCc2ccc(F)cc2)cc1 | -0.5 | 0.6 | 91.6* | 3.3 | -3.5 | 1.4
CCN1/C(=C/C=C/c2oc3ccc4ccccc4c3[n+]2CC)Oc2ccc3ccccc3c21 | -0.5 | 31.4* | 25.5 | 63.0* | 0.6 | 2.9
COc1ccc(-c2cc(C(F)(F)F)n3nc(C(=O)Nc4cccc(Cl)c4C)cc3n2)cc1 | 38.7* | 1.5 | . | -0.5 | 6.8 | .
COc1ccccc1N1CCN(CCCNC(=O)Cn2ncc3c([nH]c4ccccc43)c2=O)CC1 | 31.7*! | 0.2 | 0.8 | 0.3 | 0.7 | -1.0
CCOc1cc(/C=C2\N=C(SC(C)C(N)=O)N(c3ccc(OC(F)F)cc3)C2=O)ccc1O (configuration not stated) | 18.6 | 32.0* | 5.0 | 10.9 | -5.8 | 9.8
O=C(NN=C1CCCC1)c1sc2ccccc2c1Cl | 5.3 | 1.0 | -3.8 | 0.6 | 8.1 | 1.2
CC1CCN(c2nnc(NC(=O)Cn3c(=O)oc4ccccc43)s2)CC1 | 12.2 | 0.8 | -1.2 | -0.1 | -5.8 | -12.9
O=C1CC(c2ccc(Cl)c([N+](=O)[O-])c2)c2ccc3ccccc3c2N1 (configuration not stated) | 37.3* | -2.6 | -10.0 | 2.9 | -0.7 | 1.5
COc1ccc(/C=C/C(=O)C2CC2)cc1Cn1nc(C)c([N+](=O)[O-])c1C | 37.5* | -0.7 | 29.2 | 2.2 | 5.3 | -5.2
O=c1[nH]cc(C#Cc2ccccc2)c2ncncc12 | . | . | . | -0.8 | . | .
C=CCN(CC(=O)NC1CCS(=O)(=O)C1)S(=O)(=O)c1ccccc1C(F)(F)F (configuration not stated) | 30.9* | 2.3 | 2.1 | 0.1 | -4.2 | -4.8
O=C(c1cc(-c2ccc(Br)cc2)on1)N1CCOCC1 | -2.8 | 0.8 | 99.2* | 0.3 | -4.8 | -17.2
Cc1ccc(C)c(N2CCN(CCCNC(=O)Cn3ncc4c([nH]c5ccccc54)c3=O)CC2)c1 | 4.0 | 0.1 | . | 2.7 | -6.9 | .
NC(=O)CSC1=N/C(=C\c2ccco2)C(=O)N1c1ccc(OC(F)F)cc1 | 1.2 | 0.2 | 1.8 | 1.3 | 4.4 | 10.4
O=[N+]([O-])c1ccc([S+](=O)([O-])N2CCN([S+](=O)([O-])c3ccc4c(c3)OCCO4)CC2)c([N+](=O)[O-])c1 | 0.8 | -0.1 | . | . | . | .

Source: PubChem
